Source: PubChem BioAssay AID1347076 (National Center for Advancing Translational Sciences (NCATS), 2019)
Hit rate of the full screen: of about 400,000 compounds, about 13,000 (3.2%) were called active. Not shown: some 18% with an inconclusive outcome. Many of the other results were omitted from the sample, so actives are more common in it than they were. A number with no mark means an inactive call. Calls follow the shape of the dose curve; as a rule, active = well fitted cell-killing curve with a large enough effect; inconclusive = small, poorly fitted or top-dose-only effect, or effect the other way; inactive = flat fitted curve, though single readings scatter.

Test: qHTS assay for MDR1-selective chemotherapeutics: Primary screen using the drug-selected MDR subline cells KB-V1; also: nearly all actives have a fitted effect of over 60% in size
Settings: KB-V1 MDR cells viability, CellTiter-Glo, 72 h; series mostly up to 46.1 µM; activity change, negative = cytotoxicity: at the top concentration
Outline: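 Compound-treated KB-V1 multidrug-resistant cells, 72 h, 37 degrees C; viability by CellTiter-Glo. Fitted qHTS curves give the values.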
% is scaled to controls: 0 for no effect and ±100 for the full control effect; potency is read from the fitted curve at half-maximal effect.

| Structure (SMILES) | activity change, negative = cytotoxicity | Potency |
| --- | --- | --- |
| CCC1CN(S(=O)(=O)c2cc(-c3cc(C)no3)ccc2C)c2cc(C)ccc2O1 (stereo not given) | -17% |  |
| CCOC(=O)c1c(NC(=S)SC)sc(C(=O)N2CCc3ccccc3C2)c1C | 10.7% |  |
| CCOC(=O)C1=CC[C@@H](c2ccccc2)N(S(=O)(=O)c2ccc(C)cc2)[C@H]1c1cccc(OC)c1 | -19.1% |  |
| CC(C)(C)C(=O)Nc1cccc(-c2ccc[nH]2)n1 |  | 16.4 µM (active) |
| Clc1ccccc1SCc1nc2ccccc2[nH]1 |  | 20.6 µM (active) |
| C=CCNC(=O)CSc1nc2scc(-c3ccco3)c2c(=O)n1CC=C | -16.8% |  |
| Cc1nn(CC(=O)N/N=C/c2ccc(F)cc2)c(C)c1[N+](=O)[O-] | 18.1% |  |
| O=C(CN1CCN(S(=O)(=O)c2ccc(Cl)s2)CC1)N1CCCCC1 | 0% |  |
| COC(=O)c1c(NC(=O)c2ccc(Cl)c(Cl)c2)sc2c1CCCC2 | 17.4% |  |
| CCOc1ccc(CNCc2c(C(=O)O)c(C)n(Cc3cccc(OC)c3)c2C)cc1OC | 0% |  |
| O=C(c1cc(Cl)cc(Cl)c1)N1CCC(=O)N(C(COCc2ccccc2)Cc2ccccc2)CC1 (stereo not given) | 0% |  |
| CCC(=O)N1CCc2cc(Br)cc(S(=O)(=O)CCC(=O)NCc3ccccc3OC)c21 | 24.4% |  |
| COc1cc(C=NC2CCCCC2)ccc1O | 5.52% |  |
| Cc1ccccc1S(=O)(=O)N1[C@@H](c2cccc(Cl)c2)C(C(=O)OC(C)(C)C)=CC[C@H]1c1ccc(Cl)cc1 | 0% |  |
| CN1CCN(c2ccncc2S(=O)(=O)N2CCCC2)CC1 | 2.89% |  |
| Cc1cc(C(=O)CSc2nc(N)cc(=O)[nH]2)c(C)n1CCc1ccc(Cl)cc1 | 3.44% |  |
| Cc1ccc(S(=O)(=O)CCC(=O)OCC(=O)N(C)C2CCS(=O)(=O)C2)cc1 (stereo not given) | -3.87% |  |
| Cc1cc(=O)[nH]c(SCC(=O)Nc2ccc(Br)cc2)n1 | 11.3% |  |
| COc1ccc(N(CCC#N)S(=O)(=O)c2ccc(Cl)cc2)cc1 |  | 16.4 µM (active) |
| COc1ccc(C(CNC(=O)CSc2ccccc2)N2CCOCC2)cc1 (stereo not given) | -1.79% |  |
| CC(C)n1ncc2c(C(=O)N3CCN(Cc4cccs4)CC3)cc(C3CC3)nc21 | -27.5% |  |
| O=C(NCc1ccncc1)NC12CC3CC(CC(C3)C1)C2 | 0% |  |
| CCOC(=O)C1CCCN(C(=O)c2cccc3ccccc23)CC1 (stereo not given) | 2.97% |  |
| CCCC(C(=O)n1nc(C)cc1C)C(NS(=O)(=O)c1ccc(C)cc1)c1ccccc1 (stereo not given) |  | 23.1 µM (active) |
| COc1ccc(C(=O)ON=C2c3ccccc3-c3ccccc32)cc1OC | -13.7% |  |

| Structure (SMILES) | activity change, negative = cytotoxicity | Potency |
| --- | --- | --- |
| COC(=O)C1=CN(c2c(C)cc(C)cc2C)C(N)=C(C#N)C1c1cccc(F)c1 (stereo not given) | -19.9% |  |
| CSc1ncc(Sc2ccccc2)c(C(=O)O)n1 | 0% |  |
| CCCn1nc(NS(=O)(=O)c2ccc(F)cc2)c2cc3ccccc3nc21 | 14.6% |  |
| O=C(NC1CCCC1)C1CCN(C(=O)Nc2cccc(Cl)c2)CC1 | 2.05% |  |
| COc1ccc(Sc2ccc(NC(=O)c3cccc(Cl)c3)cc2C#N)cc1 | 2.24% |  |
| CC(=O)Nc1cccc(-c2ccnc3c2CC(C)(C(=O)NCc2ccco2)O3)c1 (stereo not given) | -1.06% |  |
| COc1cccc(C(=O)Nc2ccc(N3CCCC3)cc2)c1 |  | 5.8 µM (active) |
| Cc1ccc(-c2nc(COC(=O)c3c(C)noc3C)cs2)cc1 |  | 23.1 µM (active) |
| O=[N+]([O-])c1ccc(NS(=O)(=O)c2ccccc2)c(Cl)c1 |  | 23.1 µM (active) |
| O=C(Nc1ccc(OC(F)(F)F)cc1)c1ccc2c(c1)no[n+]2[O-] |  | 20.6 µM (active) |
| C=CCn1c(SCC(=O)NC(=O)Cc2ccccc2)nc2ccccc2c1=O | 0% |  |
| Fc1ccc2[nH]c3c(N4CCSCC4)ncnc3c2c1 |  | 3.26 µM (active) |
| Cc1ccc(S(=O)(=O)N2CC[C@H]3[C@@H](C2)C(=O)C[C@@H](c2ccccc2)N3S(=O)(=O)c2ccc(C)cc2)cc1 | 9.68% |  |
| COc1cc2ccccc2cc1C(=O)Nc1ccc(NC(=O)c2cccs2)cc1 | -0.19% |  |
| O=C(CSc1ncc(CO)n1Cc1ccc(Cl)cc1)NCc1ccc(F)cc1 | -6.64% |  |
| COc1cc(OC)c2c(c1)OC(=O)CC2c1cc(OC)c(OC)c(OC)c1 (stereo not given) | 6.5% |  |
| COc1cccc(NC(=O)CSc2cc(=O)n(C)c3ccc(Cl)cc23)c1 | -14.4% |  |
| CCCNC(=O)C(CC)n1nc(CC)n2c(cc3oc(C)cc32)c1=O (stereo not given) | -12% |  |
| CC(C)C(=O)N1CCN(c2nc(-c3ccccc3)c3c(c2C#N)CC(C)(C)OC3)CC1 | 15.4% |  |
| O=C(Nc1ccccn1)C1CCN(S(=O)(=O)c2ccc3c(c2)OCCO3)CC1 | -5.52% |  |
| CC1(C)CC(=O)c2cc(C(=O)NCc3ccccc3)c(=O)[nH]c2C1 | 20.8% |  |
| O=C(NN=Cc1ccc2c(c1)CCC2)c1ccccc1O | -0.911% |  |
| CCOc1cc(-c2nnc(SCC(=O)NC3CCCCC3)nc2-c2ccc(OC)c(OCC)c2)ccc1OC | 2.67% |  |
| O=C(c1cccs1)N1CCN(Cc2ccc3c(c2)OCO3)CC1 | -13.2% |  |
| CCOC(=O)C1CCN(c2ncnc3c2oc2ccc(Br)cc23)CC1 |  | 20.6 µM (active) |

| Structure (SMILES) | activity change, negative = cytotoxicity | Potency |
| --- | --- | --- |
| COc1ccccc1NC(=O)COC(=O)COc1ccccc1F | 14.3% |  |
| CCCCCCCCN1C(=O)[C@H](CC(=O)NCc2cccc3ccccc23)C[C@@]2(C(=O)OC)CCCCC=C12 |  | inactive |
| COc1ccc2cc(C(=O)NCC3CCCO3)[nH]c2c1 (stereo not given) | -5.71% |  |
| Nc1nc2c(ncn2[C@@H]2O[C@H](CNS(=O)(=O)N3CCc4ccccc4C3)[C@@H](O)[C@H]2O)c(=O)[nH]1 | 1.53% |  |
| O=C(Cc1ccccc1)N/N=C/c1ccc(Cl)cc1Cl |  | 23.1 µM (active) |
| Brc1ccccc1/C=N/Nc1nc2ccccc2o1 | 16.2% |  |
| N#Cc1ccccc1NC(=O)c1cccc(COc2ccc(Cl)cc2Cl)c1 | 0.166% |  |
| COc1ccccc1N1CCN(C(=O)c2cn(-c3ccccc3)nc2-c2cccnc2)CC1 | -21.6% |  |
| CN(C)c1ccc(/C=N/NC(=O)c2ccc(Cn3cc(Br)cn3)o2)cc1 | -5.79% |  |
| CCOC(=O)N1CCN(S(=O)(=O)c2cc(Br)cc3c2N(C(=O)C2CC2)CC3)CC1 | -6.54% |  |
| Cc1ccc(NC(=O)C2(N3CCC3=O)CCCCC2)cc1 | 1.95% |  |
| CC(C)CCC(=O)Nc1cc(S(=O)(=O)N2CCOCC2)ccc1N1CCCC1 | -19.5% |  |
| COc1cc(Cn2c3ccc(NC(=O)CC(C)c4ccccc4)cc3c(=O)n2C)ccc1F (stereo not given) | -18.4% |  |
| Cc1nc(CNS(=O)(=O)c2cccnc2)cs1 | 0.995% |  |
| COc1ccc2oc(-c3ccc(C)c(NC(=O)c4sc5ccccc5c4Cl)c3)nc2c1 | 11.6% |  |
| O=C(c1ccccc1)c1cc(-c2ccccn2)c(N2CCOCC2)s1 |  | 8.2 µM (active) |
| COc1ccc(C/C(N)=N/OC(=O)c2ccco2)cc1OC | -7.55% |  |
| O=C1OCCOC2CCCc3oc(-c4ccccc4)c1c32 (stereo not given) | 29.6% |  |
| COC(=O)c1cc2occc2n1Cc1nc(-c2ccc(C)cc2)oc1C | -14.7% |  |
| CCOC(=O)c1c(NC(=O)CSc2nccc(=O)[nH]2)sc(C)c1C | -16.2% |  |
| Cc1c(CN2CCC(C)CC2)c(=O)n(-c2ccccc2)n1C | -7.43% |  |
| COc1cccc(-c2noc(C3CCCN(C(=O)c4ccc(F)cc4)C3)n2)c1 (stereo not given) | 0% |  |
| COc1ccc(/C(N)=N/OC(=O)Cc2ccccc2)cc1 | 19% |  |
| CC(C)OCCCn1c(SCC(=O)c2ccccc2)nc2c(sc3ccccc32)c1=O | -4.17% |  |
| COc1ccc(-c2cc(NC=O)c3ncc(-c4cccc(C(=O)N(C)C)c4)n3c2)c(OC)c1 | 6.08% |  |

| Structure (SMILES) | activity change, negative = cytotoxicity | Potency |
| --- | --- | --- |
| CSc1nc2ccc(S(=O)(=O)N3CCc4ccccc43)cc2s1 |  | 3.66 µM (active) |
| Cc1ccc(C(=O)OCC(=O)NC2CCCCCCC2)cc1C | 17.9% |  |
| CC(C)CCNC(=O)c1[nH]c(C(F)(F)F)nc1-c1ccccc1 | -16.3% |  |
| CNC(=O)C[C@H]1C(=O)N(c2ccc(OC)cc2)C[C@@H]1Cc1ccccc1 | -17.1% |  |
| COC(=O)c1c(NC(=O)CN(c2ccc(C)c(C)c2)S(C)(=O)=O)sc2c1CCCC2 | 14.3% |  |
| CC1CC(=O)Nc2ccccc2N1C(=O)COc1ccc2cc(Br)ccc2c1 (stereo not given) |  | 16.4 µM (active) |
| COc1cc(OC)cc(C(=O)NC(C(=O)N2CCC2)C(C)C)c1 (stereo not given) | -1.52% |  |
| CS(=O)(=O)Nc1ccc(C2=NN(S(C)(=O)=O)C(c3cccs3)C2)cc1 (stereo not given) | -6.25% |  |
| Cc1cccc(Nc2ccccc2C(=O)NCc2ccco2)c1C |  | 18.4 µM (active) |
| Cn1c(Nc2ccc(F)cc2)nc2cc(-c3ccsc3)sc2c1=O | 3.2% |  |
| C=CCSc1nc(Cc2ccc(Cl)cc2)nc2ccccc12 |  | 16.4 µM (active) |
| C/C(=N\N)c1c(-c2ccccc2)c2cc(Br)ccc2[nH]c1=O | 10.2% |  |
| Nc1nc2c(ncn2[C@@H]2O[C@H](CNCc3ccc(OCCCN4CCOCC4)cc3)[C@@H](O)[C@H]2O)c(=O)[nH]1 | 6.4% |  |
| CC1=C(C(=O)N(C)C)CC(CC(=O)NCCc2ccccn2)C(=O)N1CCC1=CCCCC1 (stereo not given) | -2.02% |  |
| O=C(C[n+]1ccncc1)c1ccc2c(c1)CCCC2 | 4.87% |  |
| COc1ccc(CNC(=O)c2ccc(-c3cccnc3)c3ccoc23)cc1OC |  | 18.4 µM (active) |
| CN(Cc1cccnc1)C(=O)c1cc(COc2ccc3ncccc3c2)on1 |  | 5.17 µM (active) |
| Cc1ccc(SCC(=O)Nc2ccc3c(c2)OCCO3)cc1 | -14.8% |  |
| O=C(c1cnn2c1NC(=C1CC1)C=C2C(F)F)N1CCc2ccccc2C1 | 7.8% |  |
| CN(NC(=O)c1ccccc1F)c1nc(C(F)(F)F)nc2ccccc12 | -12% |  |
| O=C(NC1CCN(Cc2ccccc2)CC1)c1cc(Br)c(Br)[nH]1 | -26.5% |  |
| CC(=O)NC1=NN(C(C)=O)C(C)(c2ccc(C)cc2)S1 (stereo not given) | -0.422% |  |
| CC1=C(C(=O)N(C)C)CC(CC(=O)NCCN2CCOCC2)C(=O)N1Cc1ccccc1 (stereo not given) | -5.99% |  |
| Cc1ccc(-c2noc(CSc3nnc(-c4cccs4)n3C)n2)cc1 |  | 13 µM (active) |
| CCS(=O)(=O)c1ccc(O)c(NC(=O)COc2ccc(Cl)cc2)c1 | 10.8% |  |
